We go through twelve molecules from PMC12864922, “TDP-43 directly inhibits mRNA accumulation in neurites through modulation of mRNA stability”.

Whole data set: some 9,900 sequences, median “r (bound/input frequency ratio)” near 0.7, cut for the highest 2% near 6.5. Only a selection was taken, and the highest values are over-represented in it overall.

B1: ENSMUSG00000061578.1206|Ksr2 (ssRNA)
RNA: GGGAGUUCUACAGUCCGACGAUCGCUUCGAUAUCCGCAUGCUAUAUGGACACACUAGAAAGCCCAUCCUAGGUCUUUCCAUGGUCUCUCACACCCCUGUCCCCGUCCCCUCCACCCCCCGGCAGCAUGCUUCACUCUAUGAAUGAGCCGCUGGGAUAUUGACAUGGAGAUGUGUUGAUGGAAAAAGCCUCCACACCCAACAUAACUCUCCAGAGAGAUAUUGAAAGUGAUGGGCAGAGAGUCUGACAAUGACCCAGGGGUCAUUGUGAGUCCUAGGCUGAAUCUGUAAUGGGGUCCAAAGUGCCUCUUGCGGUCGCACUAGUGUGGAAUUCUCGGGUGUCAAGG
B2: ENSMUSG00000022095.190|Fam160b2 (ssRNA)
RNA: GGGAGUUCUACAGUCCGACGAUCGCUUCGAUAUCCGCAUGCUAUUCCCUCCUGGGCAAGGAGGAGCAGGCCAGAGCCCCUUUUGCUUCCUUUUCCUGCCCAUGCCACCUCUCGAAGCCGGGCACAGGUUGCCAGGAGGUGACAUGAAAGAGGAGGAAACUCCAUGACCUCUACAUCCCCCGCAGUCCUCCCAGCGGGGGAGGACUUCUCUGCUGCUCCGAAGAACAUCAUGCACUCCUGUGUGUGUGUGUGAGUGUGUGUGUGUGUGUGUGUGUGUGUGUGUGUGUAUGUGUGUGUAUAUGUGCUCUUGCGGUCGCACUAGUGUGGAAUUCUCGGGUGUCAAGG
B3: ENSMUSG00000022095.193|Fam160b2 (ssRNA)
RNA: GGGAGUUCUACAGUCCGACGAUCGCUUCGAUAUCCGCAUGCUAGGAGCAGGCCAGAGCCCCUUUUGCUUCCUUUUCCUGCCCAUGCCACCUCUCGAAGCCGGGCACAGGUUGCCAGGAGGUGACAUGAAAGAGGAGGAAACUCCAUGACCUCUACAUCCCCCGCAGUCCUCCCAGCGGGGGAGGACUUCUCUGCUGCUCCGAAGAACAUCAUGCACUCCUGUGUGUGUGUGUGAGUGUGUGUGUGUGUGUGUGUGUGUGUGUGUGUGUAUGUGUGUGUAUAUGUGUGUGUGUGUGUGUAUGUGCUCUUGCGGUCGCACUAGUGUGGAAUUCUCGGGUGUCAAGG
B4: ENSMUSG00000022095.184|Fam160b2 (ssRNA)
RNA: GGGAGUUCUACAGUCCGACGAUCGCUUCGAUAUCCGCAUGCUACAGGCAUUACCUCACAACAGGCCUGCAGUUGUUGGCUUCCCUCCUGGGCAAGGAGGAGCAGGCCAGAGCCCCUUUUGCUUCCUUUUCCUGCCCAUGCCACCUCUCGAAGCCGGGCACAGGUUGCCAGGAGGUGACAUGAAAGAGGAGGAAACUCCAUGACCUCUACAUCCCCCGCAGUCCUCCCAGCGGGGGAGGACUUCUCUGCUGCUCCGAAGAACAUCAUGCACUCCUGUGUGUGUGUGUGAGUGUGUGUGUGUGUGCUCUUGCGGUCGCACUAGUGUGGAAUUCUCGGGUGUCAAGG
B5: ENSMUSG00000022095.183|Fam160b2 (ssRNA)
RNA: GGGAGUUCUACAGUCCGACGAUCGCUUCGAUAUCCGCAUGCUACGGCGCCAGGCAUUACCUCACAACAGGCCUGCAGUUGUUGGCUUCCCUCCUGGGCAAGGAGGAGCAGGCCAGAGCCCCUUUUGCUUCCUUUUCCUGCCCAUGCCACCUCUCGAAGCCGGGCACAGGUUGCCAGGAGGUGACAUGAAAGAGGAGGAAACUCCAUGACCUCUACAUCCCCCGCAGUCCUCCCAGCGGGGGAGGACUUCUCUGCUGCUCCGAAGAACAUCAUGCACUCCUGUGUGUGUGUGUGAGUGUGUGUGCUCUUGCGGUCGCACUAGUGUGGAAUUCUCGGGUGUCAAGG
B6: ENSMUSG00000022095.185|Fam160b2 (ssRNA)
RNA: GGGAGUUCUACAGUCCGACGAUCGCUUCGAUAUCCGCAUGCUAUUACCUCACAACAGGCCUGCAGUUGUUGGCUUCCCUCCUGGGCAAGGAGGAGCAGGCCAGAGCCCCUUUUGCUUCCUUUUCCUGCCCAUGCCACCUCUCGAAGCCGGGCACAGGUUGCCAGGAGGUGACAUGAAAGAGGAGGAAACUCCAUGACCUCUACAUCCCCCGCAGUCCUCCCAGCGGGGGAGGACUUCUCUGCUGCUCCGAAGAACAUCAUGCACUCCUGUGUGUGUGUGUGAGUGUGUGUGUGUGUGUGUGUGCUCUUGCGGUCGCACUAGUGUGGAAUUCUCGGGUGUCAAGG
B7: ENSMUSG00000022095.191|Fam160b2 (ssRNA)
RNA: GGGAGUUCUACAGUCCGACGAUCGCUUCGAUAUCCGCAUGCUACCUGGGCAAGGAGGAGCAGGCCAGAGCCCCUUUUGCUUCCUUUUCCUGCCCAUGCCACCUCUCGAAGCCGGGCACAGGUUGCCAGGAGGUGACAUGAAAGAGGAGGAAACUCCAUGACCUCUACAUCCCCCGCAGUCCUCCCAGCGGGGGAGGACUUCUCUGCUGCUCCGAAGAACAUCAUGCACUCCUGUGUGUGUGUGUGAGUGUGUGUGUGUGUGUGUGUGUGUGUGUGUGUGUAUGUGUGUGUAUAUGUGUGUGUGCUCUUGCGGUCGCACUAGUGUGGAAUUCUCGGGUGUCAAGG
B8: ENSMUSG00000022095.186|Fam160b2|219:232;234:260 (ssRNA)
RNA: GGGAGUUCUACAGUCCGACGAUCGCUUCGAUAUCCGCAUGCUACACAACAGGCCUGCAGUUGUUGGCUUCCCUCCUGGGCAAGGAGGAGCAGGCCAGAGCCCCUUUUGCUUCCUUUUCCUGCCCAUGCCACCUCUCGAAGCCGGGCACAGGUUGCCAGGAGGUGACAUGAAAGAGGAGGAAACUCCAUGACCUCUACAUCCCCCGCAGUCCUCCCAGCGGGGGAGGACUUCUCUGCUGCUCCGAAGAACAUCAUGCACUCCACACACACACACACACACACACACACACACACACACACACACCUCUUGCGGUCGCACUAGUGUGGAAUUCUCGGGUGUCAAGG
B9: ENSMUSG00000022095.192|Fam160b2 (ssRNA)
RNA: GGGAGUUCUACAGUCCGACGAUCGCUUCGAUAUCCGCAUGCUACAAGGAGGAGCAGGCCAGAGCCCCUUUUGCUUCCUUUUCCUGCCCAUGCCACCUCUCGAAGCCGGGCACAGGUUGCCAGGAGGUGACAUGAAAGAGGAGGAAACUCCAUGACCUCUACAUCCCCCGCAGUCCUCCCAGCGGGGGAGGACUUCUCUGCUGCUCCGAAGAACAUCAUGCACUCCUGUGUGUGUGUGUGAGUGUGUGUGUGUGUGUGUGUGUGUGUGUGUGUGUAUGUGUGUGUAUAUGUGUGUGUGUGUGUGCUCUUGCGGUCGCACUAGUGUGGAAUUCUCGGGUGUCAAGG
B10: ENSMUSG00000022095.186|Fam160b2 (ssRNA)
RNA: GGGAGUUCUACAGUCCGACGAUCGCUUCGAUAUCCGCAUGCUACACAACAGGCCUGCAGUUGUUGGCUUCCCUCCUGGGCAAGGAGGAGCAGGCCAGAGCCCCUUUUGCUUCCUUUUCCUGCCCAUGCCACCUCUCGAAGCCGGGCACAGGUUGCCAGGAGGUGACAUGAAAGAGGAGGAAACUCCAUGACCUCUACAUCCCCCGCAGUCCUCCCAGCGGGGGAGGACUUCUCUGCUGCUCCGAAGAACAUCAUGCACUCCUGUGUGUGUGUGUGAGUGUGUGUGUGUGUGUGUGUGUGUGUGCUCUUGCGGUCGCACUAGUGUGGAAUUCUCGGGUGUCAAGG
B11: ENSMUSG00000022095.184|Fam160b2|231:244;246:260 (ssRNA)
RNA: GGGAGUUCUACAGUCCGACGAUCGCUUCGAUAUCCGCAUGCUACAGGCAUUACCUCACAACAGGCCUGCAGUUGUUGGCUUCCCUCCUGGGCAAGGAGGAGCAGGCCAGAGCCCCUUUUGCUUCCUUUUCCUGCCCAUGCCACCUCUCGAAGCCGGGCACAGGUUGCCAGGAGGUGACAUGAAAGAGGAGGAAACUCCAUGACCUCUACAUCCCCCGCAGUCCUCCCAGCGGGGGAGGACUUCUCUGCUGCUCCGAAGAACAUCAUGCACUCCACACACACACACACACACACACACACACACCUCUUGCGGUCGCACUAGUGUGGAAUUCUCGGGUGUCAAGG
B12: ENSMUSG00000022095.194|Fam160b2 (ssRNA)
RNA: GGGAGUUCUACAGUCCGACGAUCGCUUCGAUAUCCGCAUGCUAGGCCAGAGCCCCUUUUGCUUCCUUUUCCUGCCCAUGCCACCUCUCGAAGCCGGGCACAGGUUGCCAGGAGGUGACAUGAAAGAGGAGGAAACUCCAUGACCUCUACAUCCCCCGCAGUCCUCCCAGCGGGGGAGGACUUCUCUGCUGCUCCGAAGAACAUCAUGCACUCCUGUGUGUGUGUGUGAGUGUGUGUGUGUGUGUGUGUGUGUGUGUGUGUGUAUGUGUGUGUAUAUGUGUGUGUGUGUGUGUAUGUGUGUGUGCUCUUGCGGUCGCACUAGUGUGGAAUUCUCGGGUGUCAAGG

TDP-43, sequence (Q13148 whole entry): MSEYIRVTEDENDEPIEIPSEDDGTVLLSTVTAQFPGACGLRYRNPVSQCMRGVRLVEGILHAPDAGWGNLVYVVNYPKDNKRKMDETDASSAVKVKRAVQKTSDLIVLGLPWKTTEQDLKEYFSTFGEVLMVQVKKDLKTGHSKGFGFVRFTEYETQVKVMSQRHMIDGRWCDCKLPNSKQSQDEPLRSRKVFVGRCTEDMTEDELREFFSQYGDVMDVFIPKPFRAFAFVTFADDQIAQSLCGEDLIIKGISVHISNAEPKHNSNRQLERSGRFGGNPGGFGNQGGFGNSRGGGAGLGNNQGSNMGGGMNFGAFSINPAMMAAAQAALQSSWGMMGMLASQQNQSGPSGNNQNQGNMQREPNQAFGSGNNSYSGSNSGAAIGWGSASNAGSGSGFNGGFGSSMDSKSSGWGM

The experiment deals with TDP-43 (Homo sapiens, UniProt Q13148 1-414). Description: RNA Bind-n-Seq with designed 260-mer pool; 25 mM Tris-HCl, 150 mM KCl, 3 mM MgCl2, BSA (printed 500 mg/mL), 20 units/mL SUPERase IN; pH not stated; 500 nM RNA pool, 1 h, 4 C; TDP-43 5, 50, 500 nM; high values mean tight binding. To be noted: protein: recombinant; tags: SBP (GST cleaved off with PreScission; pGEX-GST-SBP). The procedure, abridged:
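Recombinant SBP-tagged TDP-43 at 5, 50 or 500 nM was captured on streptavidin beads, then incubated 1 h at 4 °C with 500 nM of an in vitro-transcribed 260-nt 3′ UTR oligo pool in 25 mM Tris-HCl, 150 mM KCl, 3 mM MgCl2, BSA and SUPERase IN. Bound RNA was washed, eluted with biotin, reverse transcribed, PCR-amplified and sequenced. Binding is R, each oligo's mapped-read-normalized abundance in the bound sample divided by its abundance in input. Duplicates used two independent protein batches.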
For the molecule B1, the binding signal was 0.481 R (bound/input frequency ratio).
B2: the binding signal is 7.2 R (bound/input frequency ratio).
Consider B3, for which the binding signal is 8.43 R (bound/input frequency ratio).
The value for B4 was 3.46 R (bound/input frequency ratio); that for B5 was 1.73 R (bound/input frequency ratio).
The value for B6 was 4.85 R (bound/input frequency ratio); that for B7 was 5.73 R (bound/input frequency ratio); that for B8 was 2.91 R (bound/input frequency ratio).
Consider B9, for which the binding signal was 8.2 R (bound/input frequency ratio).
Under B10 stands 6.14 R (bound/input frequency ratio).
Turning to B11, the binding signal is 3.13 R (bound/input frequency ratio).
Under B12 stands 7.48 R (bound/input frequency ratio).
